Source: PubChem BioAssay (National Center for Advancing Translational Sciences (NCATS))
D1 agonist: human D1 receptor agonism; HEK293 T-REx D1 cells, calcium flux, agonist mode; AID 504660; activation, % at 2 µM; 1% of 360,000 active; in the data active = activation above about 30%; note: 0% is about no effect
Target sequence (P21728 whole entry, looked up): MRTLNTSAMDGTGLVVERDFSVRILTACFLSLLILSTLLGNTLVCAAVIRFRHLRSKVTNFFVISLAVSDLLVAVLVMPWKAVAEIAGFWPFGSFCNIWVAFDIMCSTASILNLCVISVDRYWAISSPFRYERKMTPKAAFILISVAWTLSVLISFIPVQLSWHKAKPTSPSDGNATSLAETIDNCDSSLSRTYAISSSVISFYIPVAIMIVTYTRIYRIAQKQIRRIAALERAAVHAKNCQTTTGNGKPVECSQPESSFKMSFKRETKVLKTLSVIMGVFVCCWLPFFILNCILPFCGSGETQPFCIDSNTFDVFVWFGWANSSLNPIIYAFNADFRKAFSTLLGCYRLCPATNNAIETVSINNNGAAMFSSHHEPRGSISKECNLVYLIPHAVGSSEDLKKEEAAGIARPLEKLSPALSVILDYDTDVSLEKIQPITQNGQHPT
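Agonism was scored from calcium flux recorded over 180 s (1 read/s) after pintool compound addition, following a 10-cycle baseline. Cells were inducible force-coupled HEK293 TREx D1, plated overnight at 30 C and loaded with no-wash calcium dye.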
DRD3 antagonist: antagonists of human D3 dopamine receptor | AID 652054 | P35462 | 2.5% of 360,000 active | max response, negative = inhibition, % | D3R cells, DiscoveRx beta-arrestin luminescence, antagonist mode; stronger effect = lower value; in the data active = max response below about -50%; inconclusive = no clear call, values can overlap the other calls; note: % is set by controls: 0 for no effect and ±100 for the full control effect
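Cells plated overnight at 1500 cells/well, then exposed to library compounds with dopamine controls for 90 minutes at 37 degrees C. DiscoveRx reagent added for 30–60 minutes at room temperature; luminescence read, quantitative HTS format.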
D3 ag: activates the human D3 dopamine receptor | P35462 | D3R DiscoveRx beta-arrestin cells, luminescence, 90 min | max activation, % | AID 652048 | 0.58% of 410,000 active; in the data active = max activation above about 30%; note: 0% is about no effect
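Agonist mode: compounds and dopamine controls were applied to plated cells for 90 min at 37 degrees C after an overnight attachment at 1500 cells/well. Luminescent read-out followed 30 - 60 minutes at room temperature with DiscoveRx detection reagent.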
D1 potentiator: enhances dopamine response at the human D1 receptor | HEK293 TREx D1 cells, calcium flux, dopamine EC20 potentiation | AID 504651 | potentiation, % at 10 µM | 0.036% of 360,000 active; in the data active = potentiation above about 30%; note: 0% is about no effect
D1 antagonist: antagonists of human D1 dopamine receptor; 3.2% of 360,000 active; HEK293 TREx D1 cells, calcium flux, dopamine EC80; stronger effect = lower value; activity change, negative = inhibition, % at 10 µM; P21728; in the data active = activity change below about -30%; note: % is set by controls: 0 for no effect and ±100 for the full control effect
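Calcium flux readout: force-coupled, inducible Hek293 Trex D1 line, cells induced overnight at 30 C with tetracycline, dye-loaded 30–90 min at RT. Antagonism scored against EC80 dopamine challenge given 180 s after compound.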
Numbers without * were called inactive; ? = inconclusive; / = not tested or not shown. The list is not random: actives were taken first. Their share in the collection is about 6%.

SMILES	D1 agonist	DRD3 antagonist	D3 ag	D1 potentiator	D1 antagonist
CCOc1ccc(/C=C2\SC(=S)N(CC(=O)NCCCN3CCOCC3)C2=O)cc1	2	-24	-14	-8	-6
Cc1ccccc1OCc1nc2ccccc2c(=O)n1/N=C/c1cn[nH]c1-c1ccccc1	2	23	7	2	0
CCOc1cc(/C=N/NC(=O)C(N)=O)cc(Br)c1O	2	3	-4	-1	-8
COc1ccc(-c2nc(C(=O)NCC3CCCO3)cc3c2[nH]c2ccccc23)cc1 (configuration not stated)	0	69	34*	-1	-23
CC(=O)Nc1ccc(Nc2nc(-c3ccccc3)nc3ccccc23)cc1	1	69	-9	-4	-2
COc1cc(NC(=O)CN2CCCN(Cc3cccc(F)c3)S2(=O)=O)cc(OC)c1	6	/	-16	-5	3
CN1CCN(c2nc(C#N)cc(-c3ccccc3)n2)CC1	6	-74*	-11	-11	-25
CC(C)Oc1ccc(CNC(=O)C2CCCN(S(=O)(=O)c3ccc4c(ccn4C)c3)C2)cc1 (configuration not stated)	6	/	3	-5	-10
COCCNC(=O)CCCn1c(SCC(=O)c2ccc(F)cc2)nc2c(sc3ccccc32)c1=O	0	/	-9	-2	2
O=C(Nc1cccc(O)c1)c1cc(-c2cccs2)on1	9	7	-1	-8	-38*
CCN1CCN(c2cc(C)c3cc(NC(=O)c4ccccc4F)ccc3n2)CC1	-1	/	-10	0	-5
CCc1nn(Cc2cccc(F)c2)c(=O)c2cc3cc(C)ccc3n12	0	/	5	-1	13
Brc1ccccc1-n1ncc2c1ncn1nc(Cc3ccccc3)nc21	0	/	1	0	-63*
CN1C(=O)NC(c2ccc(C(F)(F)F)cc2)C2=C1CC(C)(C)CC2=O (configuration not stated)	32*	-14	-3	-1	8
O=C(O)CCC(C(=O)O)n1c(O)c(C2=c3ccccc3=NC2=O)sc1=S (configuration not stated)	2	-103*	-9	2	-2
CC(=O)Nc1ccc(-c2cc(C(=O)O)c3c(-c4ccccc4)[nH]nc3n2)cc1	1	/	1	0	-39*
Cc1ccc(-c2nc3cccnc3o2)cc1NC(=O)COc1ccc(C(C)(C)C)cc1	3	103	79*	13	-7
COc1ccc2c(c1)O[C@H](c1ccc3c(c1)OCO3)[C@@H](OC(=O)N[C@H]1CCCc3ccccc31)C2=O	-2	1	54*	-10	-57*
O=C(NC1CCCC1)c1c[nH]c2ccc(S(=O)(=O)Nc3cccc(C(F)(F)F)c3)cc2c1=O	8	/	-13	3	-1
CC1=C(C(=O)OCc2ccc(C)cc2)C(c2ccccc2F)CC(=O)N1 (configuration not stated)	23	/	3	-4	-6
CCOC(=O)C1(CCc2ccccc2)CCN(Cc2cc(OC)c(OC)cc2OC)CC1	4	-13	-12	2	-37*
Cc1cc(C)c(NC(=O)Cn2nc3c(cc2=O)CCCC3)c(C)c1	2	/	5	0	-4
Cn1c(=O)c2c(ncn2CC(O)CNc2ccc(Cl)cc2)n(C)c1=O (configuration not stated)	2	-21	-2	-6	-37*
COc1cc(F)c(S(=O)(=O)N2CCN(S(=O)(=O)c3ccc4c(c3)OCCO4)CC2)c(F)c1	5	/	/	-2	20
CCC(C)NC(=O)c1ccc2nc(Cc3ccc(OC)cc3)oc2c1 (configuration not stated)	1	3	8	0	18
SMILES	D1 agonist	DRD3 antagonist	D3 ag	D1 potentiator	D1 antagonist
CC(C)OC(=O)c1c(NS(=O)(=O)c2ccccc2)sc2c1CCCC2	7	-89*	-2	1	-21
O=S(=O)(NCc1ccccc1)NCc1cccc(C(F)(F)F)c1	1	5	-3	-8	-38*
CC1(Oc2cnc(Cl)c3ccccc23)CCN(Cc2ccc(OC(F)(F)F)cc2)C1 (configuration not stated)	/	2	-7	/	/
Cc1ccccc1NC(=O)c1ccc(CN2CCC(Cc3ccccc3)CC2)cc1	18	-64*	-19	-19	-57*
O=C(Nc1cccc2cccnc12)OC(Cl)(Cl)Cl	1	/	/	1	-10
Cc1ccc(NC(=O)CS(=O)CC(=O)N(c2ccccc2F)C(C)C(=O)NC2CCCC2)cc1 (configuration not stated)	2	-3	15	-11	16
Cc1ccc2c(c1)C(=O)C(=O)N2CCCOc1ccccc1	2	-50*	-7	-1	8
CCOC(=O)N1CCN(S(=O)(=O)c2ccc(C(=O)N(CCN(C)C)c3nc4ccc(Cl)cc4s3)cc2)CC1	7	?	-15	-11	-33*
CCCCCCn1c(SCC(=O)OC)nc2c1c(=O)[nH]c(=O)n2C	0	4	-1	37*	-1
CC1CN(c2ccccc2)c2nc3c(c(=O)[nH]c(=O)n3C)n2C1 (configuration not stated)	3	-15	-4	-9	-8
CCSC1=NC2(CCCCC2)Nc2sc3c(c21)CCCC3	2	-61*	0	-1	-1
CC(NS(=O)(=O)c1ccc(Br)cc1)C(c1cccs1)N1CCN(C)CC1 (configuration not stated)	-2	-52*	-10	1	-19
COc1ccc([C@H]2/C=C\CN(C(=O)C3CCCC3)[C@@H](C)C(=O)N2Cc2ccc(F)cc2)cc1	/	?	-20	/	/
CCOC(=O)c1c(C)[nH]c(C)c1S(=O)(=O)N(C)CC(=O)N1CCN(c2ccccc2OC)CC1	2	/	-7	-3	-2
O=C(COC(=O)c1cc(F)c(F)cc1Cl)NC1CCCCCC1	/	?	-4	/	/
c1ccc(COc2ccccc2CNc2nn[nH]n2)cc1	0	15	-8	9	-75*
O=C(CCc1ccccc1)NC(NC(=S)Nc1ccc(Cl)cc1)C(Cl)(Cl)Cl (configuration not stated)	9	?	-6	-6	-36*
CCCc1nnc(SCc2ccc(OCC)cc2)n1N	4	12	5	4	-5
COc1cccc(C(=O)C2CCCN(Cc3cn[nH]c3C3CCCCC3)C2)c1 (configuration not stated)	5	-86*	-16	-3	-20
COc1cccc2c1cc1c(=O)n(CC(=O)N3CCN(c4ccccc4F)CC3)nc(C)n12	-1	/	15	-3	-13
